Experimental data taken from PubChem BioAssay (NCI).
About 79,000 compounds went through this panel and 15% of them were active in at least one assay; those are over-represented in the sample as a whole. Values without a mark were called inactive. Cut-off read from the data, not from the text of the source: active = growth inhibition above about 70%; inactive = the rest. Where a SMILES comes first, the peptide text is derived from it. The star is where a group is joined. Boc = CC(C)(C)OC(=O)*; OBn = c1ccc(CO*)cc1; Bn = c1ccc(C*)cc1

Assay: NCI Yeast Anticancer Drug Screen. Data for the rad50 strain (AID 155);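 note: 0% = growth of vehicle-only cultures of the same strain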
Details: S. cerevisiae rad50 strain growth inhibition; at 50.0 µM; stronger effect = higher value
Summary of the method: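 Vehicle-treated cultures provide the reference for the growth inhibition reported for compound-exposed, repair-deficient yeast.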

Compared with O=[N+]([O-])c1ccccc1N=Nc1c(O)[nH]c2c(Cl)cc(Cl)cc12, O=C1c2cc([N+](=O)[O-])ccc2-c2c(Cl)cc(NC(=O)C(F)(F)F)cc21 is higher in growth inhibition: -25.9% for the first, -0.5% for the second.

Going from CC1=CCC2N=C(c3ccccc3)CC2(C)C1=O (stereo not given) to Cc1cc2ccccc2c(Br)c1C, the growth inhibition falls from 27.4% to 5%.

First: CCN(CC)CCOc1ccc(/C(C#N)=C/c2ccc(OCCN3CCCCC3)cc2)cc1
Second: CCN(CC)CC(O)c1cccc2cc(Cl)ccc12 (stereo not given)
The growth inhibition of the first is higher: 35% for the first, -3.25% for the second.

First: COc1ccc(C2SCC(=O)N2c2nncs2)cc1F (stereo not given)
Second: COc1cc2nncc(SCc3ccc(Cl)cc3Cl)c2cc1OC
The growth inhibition of the first is lower: 6.2% for the first, 16.9% for the second.

Compared with CC(=O)OCC1OC(OC(C)=O)C(NS(=O)(=O)Cc2ccccc2)C(OC(C)=O)C1OC(C)=O (stereo not given), CN1C2CC(=O)CC1[C@@H]1OC(c3ccccc3)O[C@H]21 (stereo not given in full) is lower in growth inhibition: 10.5% for the first, 6.65% for the second.

First: COc1ccc(/C=C2\C=Cc3ccccc32)cc1OC
Second: CS(=O)(=O)c1ccc(/C=C2/C=Cc3ccccc32)cc1
The growth inhibition of the first is lower: -21.8% for the first, 19.1% for the second.

First: Cc1ccc(N2C(=O)CS/C2=C(\C#N)c2nc3ccccc3[nH]2)cc1
Second: S=c1[nH]nc(-c2ccccc2)n1/N=C\c1ccc(-c2ccc(Cl)cc2)o1
The growth inhibition of the first is lower: -78.5% for the first, 6.4% for the second.

First: CCN(CC)/C(C=[N+]=[N-])=N\C(N)=N\S(=O)(=O)c1ccc(OC)cc1
Second: Cc1ccc(S(=O)(=O)CCN2CCOCC2)cc1
The growth inhibition of the first is lower: -37.2% for the first, 15.3% for the second.

Going from O=C1c2ccccc2C(=O)N1CNc1cccc(NCN2C(=O)c3ccccc3C2=O)c1 to CN(CCC(=O)c1ccc2ccccc2c1)Cc1ccccc1, the growth inhibition rises from -3.9% to 16.4%.

Compared with C=C1C(=O)OC2CCCC(O)C12 (stereo not given), OCc1ccc2[n+](c1)CCC1c3ccccc3NC21 (stereo not given) is lower in growth inhibition: 2.35% for the first, -8.35% for the second.

First: CCSC(SCC)C(SCC)C(OC(=O)c1ccccc1)C(OC(=O)c1ccccc1)C(COC(=O)c1ccccc1)OC(=O)c1ccccc1 (stereo not given)
Second: CC(C)CC(NC(=O)C(CCC(=O)OCc1ccccc1)NC(=O)OC(C)(C)C)C(=O)NC(COCc1ccccc1)C(=O)NC(Cc1ccccc1)C(=O)O (stereo not given) (Boc-E(OBn)LS(Bn)F-OH; configuration not given here)
The growth inhibition of the first is higher: 9.3% for the first, -6.65% for the second.

Compared with O=C(O)C(CO)Nc1ccccc1 (stereo not given), COc1ccccc1C(=O)O is lower in growth inhibition: 18.9% for the first, -7.45% for the second.

Going from N#CCCP(=O)(O)CO to Cc1ccc2ccccc2c1CC(=O)NN, the growth inhibition rises from -6.5% to 6.6%.

First: COc1ccc(O)c(C(=O)O)c1
Second: COC1=CC(=O)C(c2cc(O)c(OC)cc2O)=CC1=O
The growth inhibition of the first is lower: -20.2% for the first, -0.15% for the second.

Going from O=C(c1ccccc1)c1cccnc1 to COCC(C)OC(=O)c1ccccc1Cl (stereo not given), the growth inhibition rises from -10.6% to 7.65%.

Compared with CCOC(=O)C(Cc1ccc(O)cc1)NC(=O)C(CSC(c1ccccc1)(c1ccccc1)c1ccccc1)NC(c1ccccc1)(c1ccccc1)c1ccccc1 (stereo not given), COc1ccc(/C=C2\SC(c3ccc(OC)cc3)N(NC(=O)Cc3ccccc3)C2=O)cc1 (stereo not given) is lower in growth inhibition: 4.85% for the first, -14.2% for the second.

Compared with CSc1cc(C)c(C#N)c(SC)n1, CCOC(=O)C1=C(C)OC(=O)CC1C (stereo not given) is higher in growth inhibition: -32.6% for the first, 33.2% for the second.

Going from CC(O)COc1ccc(C(C)(C)C)cc1 (stereo not given) to CC(O)CNC(C)(C)CN (stereo not given), the growth inhibition falls from 3.25% to -7.45%.

First: CC(SC(C)C(=O)N/N=C/C=C\c1ccccc1)C(=O)N/N=C\C=C\c1ccccc1 (stereo not given)
Second: COc1ccc(C2N3CCCCC3[C@@H]3c4[nH]c5ccccc5c4CCN23)c(OC)c1 (stereo not given in full)
The growth inhibition of the first is higher: 15.1% for the first, -30.2% for the second.

Going from NC(=O)c1c[n+]([O-])ccc1[N+](=O)[O-] to OC1CSCCSCCCSCCSC1, the growth inhibition falls from 40.1% to 34.1%.
